# Results reported in PubChem BioAssay AID431 (Sanford-Burnham Center for Chemical Genomics, 2006).
# In all, about 63,000 compounds went through this assay and about 1,100 (1.7%) were called active. The list comes from a sample in which actives are over-represented; it also holds similar structures and randomly drawn compounds. Entries with a potency or affinity are not part of this list. Unmarked numbers belong to inactive results.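 How the source made its calls: active means compounds whose percent cytotoxicity in the single-dose primary screen, scaled between solvent and toxic-drug controls, exceeds 50; inactive means the rest.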
# Assay: cytotoxicity in KRAS-transformed pancreatic duct cells, primary screen, cell-based, fluorescence, HTS (AID 431);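 further: 0% = DMSO solvent wells and 100% = doxorubicin-treated wells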
# Conditions: HPDE-C7K KRASV12 cells, Alamar Blue viability, 48 h; at 10 µM; active compounds read high
row,SMILES,cytotoxicity
1,O=C(COc1ccc(F)c(Cl)c1)c1ccc[nH]1,-3.1%
2,O/N=C(/Cc1ccccn1)c1ccccc1,-1.3%
3,COc1nc(-c2ccccc2)cc(C(F)(F)F)n1,-0.7%
4,O=C(NCC1CCCO1)c1cc2n(n1)C(C(F)(F)F)CC(c1ccc(Br)cc1)N2 (centres undefined),6.4%
5,C=CCOC(=O)CC(NC(=O)c1ccccc1)c1ccccc1 (centres undefined),-11.4%
6,Cc1nc(NC(=O)c2oc3ccccc3c2C)sc1C(=O)N(C)C,12.9%
7,Cc1cc(C(=O)N2CCN(c3ncccn3)CC2)c(C)o1,6.7%
8,CC1(C)OC(=O)C2(Cc3ccccc3N3CCCCC32)C(=O)O1 (centres undefined),-0.5%
9,C=CCn1c(N)c(C(=O)OC(C)(C)C)c2nc3ccccc3nc21,62.9% (active)
10,COc1ccccc1N1CC(O)=C(c2nc3ccccc3c(=O)[nH]2)C1=N,26.5%
11,O=c1oc2ccccc2n1CCn1c2ccccc2c2nc3ccccc3nc21,14.9%
12,COC(=O)c1ccc(C)c(NC(=O)CN(c2ccc3c(c2)OCO3)S(C)(=O)=O)c1,-3.2%
13,CC(C)c1nc(SCc2c(F)cccc2Cl)c2c(=O)n(C)c(=O)n(C)c2n1,70.4% (active)
14,COc1cc2c(O)c3c(c(-c4ccc5c(c4)OCO5)c2cc1OC)C(=O)OC3,99.9% (active)
15,CCOc1ccc(OCC)c(NC(=O)CN2CCN(c3cccc(C)c3C)CC2)c1,-0.1%
16,COCCOC(=O)c1[nH]c2c(c1C)C(=O)CC(c1ccc(N(C)C)cc1)C2 (centres undefined),-10.1%
17,CCNc1nc(SCC(=O)OC)nc(N2CCOCC2)n1,-13.2%
18,Cc1ccc2nc(SCC(=O)O)nc(C)c2c1,-14.7%
19,Cc1cc(=O)c2cc(Cl)ccc2[nH]1,-4.6%
20,Cc1nnn(C23CC4CC(CC(C4)C2)C3)n1,4.5%
21,CC(C)NC(=O)CN1CCN(c2ncccn2)CC1,-7.7%
22,Cc1cc(N2C3CCC2CC(O)(c2ccc(F)cc2)C3)nc(-c2ccccc2)n1 (centres undefined),76.5% (active)
23,CCn1ncc(C2=NOC(C(=O)NCc3ccc(OC)cc3)C2)c1C (centres undefined),23.7%
24,CC(C)CC(=O)Nc1ccc(-c2cn3ccsc3n2)cc1,56.7% (active)
